Laboratory results from PubChem BioAssay AID1159580 (chemical genetic matrix, 2015).
Where a name gives a salt, the structure may show the parent alone. Screen size: about 5,500 compounds; about 2,000 (36%) were called active. Another 18% or so got no clear call; they are omitted. Cut-off read from the data, not from the text of the source: active = normalized growth mostly below about 0.91 (no sharp cut-off); inconclusive = no clear call, values can overlap the other calls; inactive = mostly above about 0.92. Some of the results follow. Where a SMILES comes first, the peptide text is derived from it. The star is where a group is joined. Tfa = O=C(C(F)(F)F)*

Assay: chemical genetic growth profiling, strain panel (AID 1159580);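 note: tested at 20 µM; growth read once vehicle control cultures reached saturation at 30 °C; 1 = growth at the plate median or of vehicle wells; lower values mean less growth of the strain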
Conditions: S. cerevisiae deletion strains, growth OD
[1] = locus YAL021C, strain ccr4, hits give low values
[2] = locus YAL026C, strain drs2, hits give low values
[3] = locus YAL030W, strain snc1, hits give low values
[4] = locus YBL061C, strain skt5, hits give low values
[5] = locus YBR009C, strain hhf1, hits give low values
[6] = locus YBR023C, strain chs3, hits give low values
[7] = locus YBR171W, strain sec66, hits give low values
[8] = locus YBR231C, strain swc5, hits give low values
[9] = locus YBR279W, strain paf1, hits give low values
[10] = locus YCL011C, strain gbp2, hits give low values
[11] = locus YCL016C, strain dcc1, hits give low values
[12] = locus YCL069W, strain vba3, hits give low values
[13] = locus YCR088W, strain abp1, hits give low values
[14] = locus YDL005C, strain med2, hits give low values
[15] = locus YDL040C, strain nat1, hits give low values
[16] = locus YDR001C, strain nth1, hits give low values
[17] = locus YDR069C, strain doa4, hits give low values
[18] = locus YDR137W, strain rgp1, hits give low values
[19] = locus YDR159W, strain sac3, hits give low values
[20] = locus YDR297W, strain sur2, hits give low values
[21] = locus YDR334W, strain swr1, hits give low values
[22] = locus YDR335W, strain msn5, hits give low values
[23] = locus YDR392W, strain spt3, hits give low values
[24] = locus YEL003W, strain gim4, hits give low values
[25] = locus YEL037C, strain rad23, hits give low values
[26] = locus YEL061C, strain CIN8 (second series), hits give low values
[27] = locus YER015W, strain faa2, hits give low values
[28] = locus YER016W, strain bim1, hits give low values
[29] = locus YER111C, strain swi4, hits give low values
[30] = locus YER155C, strain BEM2 (second series), hits give low values
[31] = locus YFR010W, strain ubp6, hits give low values
[32] = locus YGL167C, strain pmr1, hits give low values
[33] = locus YGL173C, strain kem1, hits give low values
[34] = locus YGL227W, strain vid30, hits give low values
[35] = locus YGL240W, strain doc1, hits give low values
[36] = locus YGL253W, strain hxk2, hits give low values
[37] = locus YHR013C, strain ard1, hits give low values
[38] = locus YHR027C, strain rpn1, hits give low values
[39] = locus YHR142W, strain chs7, hits give low values
[40] = locus YJL092W, strain hpr5, hits give low values
[41] = locus YJL095W, strain BCK1 (second series), hits give low values
[42] = locus YJL115W, strain asf1, hits give low values
[43] = locus YJL129C, strain trk1, hits give low values
[44] = locus YJL154C, strain vps35, hits give low values
[45] = locus YJL164C, strain tpk1, hits give low values
[46] = locus YJL166W, strain qcr8, hits give low values
[47] = locus YKL160W, strain elf1, hits give low values
[48] = locus YKR026C, strain gcn3, hits give low values
[49] = locus YKR091W, strain srl3, hits give low values
[50] = locus YLL001W, strain dnm1, hits give low values
[51] = locus YLL026W, hits give low values
[52] = locus YLL041C, strain sdh2, hits give low values
[53] = locus YLR027C, strain aat2, hits give low values
[54] = locus YLR221C, strain rsa3, hits give low values
[55] = locus YLR258W, strain gsy2, hits give low values
[56] = locus YLR262C, strain YPT6 (second series), hits give low values
[57] = locus YLR320W, strain mms22, hits give low values
[58] = locus YLR342W, strain FKS1, hits give low values
[59] = locus YLR357W, strain rsc2, hits give low values
[60] = locus YLR370C, strain arc18, hits give low values
[61] = locus YLR384C, strain iki3, hits give low values
[62] = locus YML120C, strain ndi1, hits give low values
[63] = locus YMR058W, strain fet3, hits give low values
[64] = locus YMR125W, strain sto1, hits give low values
[65] = locus YMR129W, hits give low values
[66] = locus YMR205C, strain PFK2, hits give low values
[67] = locus YMR231W, strain pep5, hits give low values
[68] = locus YNL071W, strain lat1, hits give low values
[69] = locus YNL209W, strain ssb2, hits give low values
[70] = locus YNL248C, strain rpa49, hits give low values
[71] = locus YNL322C, strain KRE1 (second series), hits give low values
[72] = locus YNR049C, strain mso1, hits give low values
[73] = locus YOR001W, strain rrp6, hits give low values
[74] = locus YOR070C, strain gyp1, hits give low values
[75] = locus YOR080W, strain dia2, hits give low values
[76] = locus YOR083W, strain WHI5, hits give low values
[77] = locus YOR106W, strain vam3, hits give low values
[78] = locus YOR265W, strain rbl2, hits give low values
[79] = locus YOR270C, strain vph1, hits give low values
[80] = locus YOR290C, strain snf2, hits give low values
[81] = locus YPL051W, strain arl3, hits give low values
[82] = locus YPL078C, strain atp4, hits give low values
[83] = locus YPL106C, strain sse1, hits give low values
[84] = locus YPL240C, strain hsp82, hits give low values

Measured: normalized growth

O=C1C=C2C=C[C@@H]3C[C@@]2(O1)[C@H]1CCCCN31
inactive: [1] 1.02 | [2] 1.01 | [3] 0.993 | [4] 1.01 | [5] 0.938 | [6] 1.01 | [7] 0.99 | [8] 0.977 | [9] 1.01 | [10] 1.01 | [11] 1.04 | [12] 0.974 | [13] 0.985 | [14] 0.998 | [15] 0.997 | [16] 0.992 | [17] 0.996 | [18] 0.965 | [19] 0.93 | locus YDR195W, strain ref2 0.973 | [20] 0.994 | [21] 0.956 | [22] 1.01 | [23] 0.973 | [24] 0.95 | [25] 0.982 | [26] 0.976 | [27] 1.01 | [28] 1.03 | [29] 1 | [30] 0.986 | [31] 0.96 | [32] 0.978 | [33] 0.977 | [34] 0.985 | [35] 0.989 | [36] 1.01 | [37] 1.01 | [38] 0.979 | locus YHR030C, strain SLT2, hits give low values 1.06 | locus YHR079C, strain IRE1, hits give low values 1.05 | [39] 1.01 | [40] 0.993 | [41] 1 | locus YJL095W, strain BCK1, hits give low values 1 | [42] 0.993 | [43] 1.01 | [44] 0.986 | [45] 0.969 | [46] 0.961 | locus YJL187C, strain SWE1, hits give low values 0.984 | locus YJR066W, strain TOR1, hits give low values 1 | [47] 1.05 | [48] 0.976 | [49] 0.992 | [50] 0.974 | [51] 0.996 | [52] 1 | [53] 1 | locus YLR113W, strain HOG1, hits give low values 1.03 | [54] 0.966 | [55] 1.01 | [56] 0.927 | [57] 0.926 | [58] 1 | [59] 0.986 | [60] 1.01 | [61] 0.991 | [62] 0.956 | [63] 0.981 | [64] 1 | [65] 0.986 | [66] 0.997 | [67] 0.994 | [68] 0.98 | locus YNL183C, strain NPR1, hits give low values 0.973 | [69] 1 | [70] 1.04 | [71] 1 | [72] 1.01 | [73] 0.94 | [74] 0.991 | [75] 0.994 | [76] 0.982 | [77] 1.01 | locus YOR231W, strain MKK1, hits give low values 1.02 | [78] 0.989 | [79] 1 | [80] 1.05 | [81] 1.05 | [82] 1.04 | [83] 1.02 | [84] 0.994 | locus YPL256C, strain CLN2, hits give low values 1.03

CC(C)C(NC(=O)C(Cc1ccc(O)cc1)NC(=O)C(NC(=O)C(F)(F)F)C(C)C)C(=O)O (stereo not drawn) (Tfa-Val-Tyr-Val-OH; configuration not given here)
inactive: [1] 0.997 | [2] 1 | [3] 0.985 | [4] 0.984 | [5] 1.02 | [6] 0.983 | [7] 0.976 | [8] 1 | [9] 0.996 | [10] 1 | [11] 0.98 | [12] 1 | [13] 0.988 | [14] 0.998 | [15] 0.976 | [16] 0.997 | [17] 0.984 | [18] 0.968 | [19] 0.979 | locus YDR195W, strain ref2 0.995 | [20] 0.985 | [21] 1.01 | [22] 0.994 | [23] 0.935 | [24] 0.996 | [25] 0.99 | [26] 1.01 | [27] 0.999 | [28] 0.976 | [29] 0.972 | [30] 0.983 | [31] 0.997 | [32] 0.985 | [33] 0.991 | [34] 0.988 | [35] 0.998 | [36] 0.982 | [37] 0.94 | [38] 0.988 | [39] 0.995 | [40] 0.995 | [41] 0.975 | [42] 0.986 | [43] 0.995 | [44] 0.98 | [45] 0.989 | [46] 1.02 | [47] 1 | [48] 0.989 | [49] 0.983 | [50] 1 | [51] 1 | [52] 1 | [53] 0.991 | [54] 1 | [55] 0.995 | [56] 0.969 | [57] 0.993 | [58] 0.996 | [59] 0.951 | [60] 0.992 | [61] 1 | [62] 0.98 | [63] 0.982 | [64] 0.978 | [65] 0.998 | [66] 0.998 | [67] 0.997 | [68] 0.987 | [69] 1 | [70] 0.963 | [71] 0.971 | [72] 1 | [73] 1 | [74] 0.995 | [75] 0.984 | [76] 0.94 | [77] 1 | [78] 0.998 | [79] 0.963 | [80] 0.985 | [81] 0.986 | [82] 0.987 | [83] 0.954 | [84] 0.981
